PubChem BioAssay AID1985 (Southern Research Specialized Biocontainment Screening …, 2009)
Out of some 2,300 compounds screened, about 1,000 (43%) were called active. How the calls were made is not given here. The set was probably picked from earlier hits. Some of the results follow. Measured potencies and affinities stand elsewhere.

experiment: PhoP regulon inhibitor project modified counter assay, GFP fluorescence readout, dose response (AID 1985); settings: S. Typhi, 4 h; series mostly up to 150 µM

Row | Structure (SMILES) | outcome
1 | O=C(O)CC/C(=C\c1ccccc1[N+](=O)[O-])c1nc2ccccc2s1 | inactive
2 | O=C(OCc1nc2ccccc2s1)c1ccco1 | inactive
3 | O=C1CCCC(=O)N1c1ccc(N2CCOCC2)c([N+](=O)[O-])c1 | inactive
4 | CCn1cc(C(=O)NCCc2ccccc2)c(=O)c2cc(F)c(N3CCN(C)CC3)cc21 | inactive
5 | CN(C)CCN1C(=O)C(O)=C(C(=O)c2cc3ccccc3o2)C1c1ccccn1 (stereo not given) | inactive
6 | O=C(Cn1nc(Cc2ccncc2)c2ccccc2c1=O)Nc1cccnc1Cl | inactive
7 | COc1ccc(N(CCCN2C(=O)c3cccc4cccc(c34)C2=O)C(=O)c2cccnc2)cc1 | inactive
8 | O=C(c1ccco1)N1CCCN(Cc2nc(-c3ccc4c(c3)OCO4)no2)CC1 | inactive
9 | O=C(NCc1ccc2c(c1)OCO2)c1ccc2c(c1)C(=O)N(Cc1cccnc1)C2=O | inactive
10 | C1CCC(n2nnnc2CN2CCN(C3CCCC3)CC2)CC1 | inactive
11 | CCN(CC)CCOC(=O)c1ccc(N/C=C(/C#N)c2nc(-c3ccc(OC)c(OC)c3)cs2)cc1 | inactive
12 | Cc1ccc(-n2ncc3c(=O)[nH]cnc32)c(C)c1 | inactive
13 | O=C(Nc1cccc(OCC(=O)N2CCOCC2)c1)c1cccc([N+](=O)[O-])c1 | inactive
14 | N/C(=N\OC(=O)N1CCOCC1)c1ccccc1 | inactive
15 | O=C1c2ccccc2C(=O)C1(CO)c1ccc(OC(F)F)cc1 | inactive
16 | Cc1nnc(SCC(=O)Nc2cc(S(=O)(=O)N3CCCC3)ccc2Cl)s1 | inactive
17 | COc1ccc(C)cc1S(=O)(=O)N1CCCC(C(=O)NCC2CCCO2)C1 (stereo not given) | inactive
18 | COC(=O)C1=C(C(=O)OC)SC(=C2C(=S)C(C)(C)N(C(=O)C3CC3)c3ccccc32)S1 | inactive
19 | O=C(NCC1CC1)Nc1cccs1 | inactive
20 | CC(C)(C)NC(=O)NC(=O)COC(=O)CCC1CCCC1 | inactive
21 | Cc1c(C(=O)O)oc2c3c(ccc12)OCCO3 | inactive
22 | c1ccc(CNc2nc(N3CCN(Cc4ccccc4)CC3)nc3ccccc23)cc1 | inactive

Row | Structure (SMILES) | outcome
23 | CC(Nc1nc(N2CCCCC2)nc2ccccc12)c1ccccc1 (stereo not given) | inactive
24 | COc1ccc(N2CCN(C(CNC(=O)c3ccc4c(c3)OCO4)c3ccco3)CC2)cc1 (stereo not given) | inactive
25 | COc1ccc(C(CC(=O)O)NC(=O)C2CCCCC2)cc1 (stereo not given) | inactive
26 | CCCOc1ccc(-c2cn3ccccc3n2)cc1 | inactive
27 | COC(=O)c1ccc(NC(=O)c2ccccc2N(C)S(=O)(=O)c2ccccc2)cc1 | inactive
28 | Cc1cccc(N2CCN(C(=O)CCN3C(=S)NC(C)(C)CC3C)CC2)c1C (stereo not given) | inactive
29 | CC(C)OCCCn1c(=S)[nH]c2cc3c(cc2c1=O)OCO3 | inactive
30 | O=C(NCc1ccccn1)c1nc(Cn2ccc([N+](=O)[O-])n2)no1 | inactive
31 | CC(C)c1ccc(N(C(=O)C(F)(F)F)C(C(=O)NC2CCCCC2)c2ccncc2)cc1 (stereo not given) | inactive
32 | O=C(CN1CCCC1)Nc1ccc(-c2nc3cc(NC(=O)CN4CCCC4)ccc3o2)cc1 | inactive
33 | CC(=O)c1c(N2CCN(c3cccc(Cl)c3)CC2)nc(=S)n(-c2ccccc2)c1C | inactive
34 | COc1cccc(NC(=O)CSc2nncn2-c2ccccn2)c1 | inactive
35 | COc1ccc(Nc2nc(-c3ccccc3)nc3ccccc23)cc1S(=O)(=O)N1CCOCC1 | inactive
36 | COc1ccc(OC)c(CCNC(=O)CS(=O)(=O)Cc2nc(-c3ccccc3C)oc2C)c1 | inactive
37 | COC(=O)c1ccc(Cn2c(O)c(N=NC(N)=S)c3ccccc32)o1 | inactive
38 | c1ccc(CSc2ccc(-c3cccs3)nn2)nc1 | inactive
39 | CCc1nnc(NC(=O)c2ccc(S(C)(=O)=O)cc2)s1 | inactive
40 | Cc1ccc2[nH]cc(CCNC(=O)c3cccnc3)c2c1 | inactive
41 | COc1ccc(-c2csc(N)n2)cc1F | inactive
42 | O=C(Nc1ccc(Cc2ccncc2)cc1)c1cccs1 | inactive
43 | Cc1cc(C)cc(NC(=O)CSc2nnc(CNC(=O)c3cccs3)o2)c1 | inactive
44 | Cc1ccc(NC(=O)OCc2cccs2)cc1 | inactive

Row | Structure (SMILES) | outcome
45 | CC(C)(C)n1nc2c(c1NC(=O)c1cccs1)CS(=O)C2 (stereo not given) | inactive
46 | Nc1nc(SCC(=O)N2CCCC2)[nH]c(=O)c1NC(=O)c1cccs1 | inactive
47 | CCc1ccc2c(c1)CCCN2C(=O)c1ccccc1C(=O)O | inactive
48 | CC1Cc2ccccc2N1S(=O)(=O)c1cccc(C(=O)N2CC(=O)Nc3ccccc32)c1 (stereo not given) | inactive
49 | Cc1noc(C)c1CCC(=O)N1CCCC(CCC(=O)NCc2ccc(F)c(F)c2)C1 (stereo not given) | inactive
50 | COc1ccc(NS(=O)(=O)c2cc(NC(=O)c3ccc(C)s3)ccc2N2CCOCC2)cc1 | inactive
51 | CCCC(=O)c1c(NC)cc(C)oc1=O | inactive
52 | CCOC(=O)C1=C(O)c2ccccc2C(=O)/C1=C\c1ccc(C)cc1 | inactive
53 | CCOc1cc(C2NC(=O)N(C)C(C)=C2[N+](=O)[O-])ccc1OC(C)=O (stereo not given) | inactive
54 | CCc1nc(N)nc(N)c1-c1ccc(Cl)cc1 | inactive
55 | CCNc1nc(N)nc(Oc2ccc(OCCOc3ccc(Cl)cc3Cl)nn2)n1 | inactive
56 | NCCCCCc1nnc(SCc2ccc(Cl)cc2Cl)o1 | inactive
57 | COc1ccc(C2C(C#N)=C(N)Oc3n[nH]c(C)c32)cc1CSc1ccccn1 (stereo not given) | inactive
58 | COc1ccc(OCC(=O)Nc2ccc3c(c2)nc(CCN2CCC(C)CC2)n3C)cc1 | inactive
59 | COc1ccc(CCNC2CCCCC2)cc1 | inactive
60 | CCOC(=O)c1cccc(NC(=O)C2CCC(CNc3c(N4CCOCC4)c(=O)c3=O)CC2)c1 (stereo not given) | inactive
61 | Cc1ccc(-c2c(C)n([O-])c3c([n+]2=O)CCCC3)o1 | inactive
62 | O=C(CSc1ccc(Cl)cc1)c1ccco1 | inactive
63 | O=C(CCNC(=O)c1ccco1)Nc1cccc(Br)c1 | inactive
64 | CSc1ccc2c(c1)N(CCC1CCCCN1C)c1ccccc1S2 (stereo not given) | inactive
65 | c1ccc2c(c1)OC(CCCN1CCCCC1)c1ccccc1S2 (stereo not given) | inactive
66 | OCCN1CCN(CCCN2c3ccccc3Sc3ccc(C(F)(F)F)cc32)CC1 | inactive

Row | Structure (SMILES) | outcome
67 | Cc1cc(Cl)ccc1OCCCC(=O)N1CCCc2ccccc21 | inactive
68 | c1ccc(-c2nc(NC3CC3)nc(-n3ccnc3)n2)cc1 | inactive
69 | COc1ccc(C2C(C(=O)NCc3cccnc3)c3ccccc3C(=O)N2C)cc1OC (stereo not given) | inactive
70 | N#Cc1nc(Cc2ccccc2)oc1NCCN1CCOCC1 | inactive
71 | c1ccc2cc3c(NCCN4CCOCC4)ccnc3cc2c1 | inactive
72 | COC(=O)c1ccc(CSc2nc3ccccc3c(=O)n2-c2ccc(OC)c(OC)c2)o1 | inactive
73 | Cc1c(/C=N/NC(=O)c2ccc3c(c2)OCO3)cnn1C | inactive
74 | COc1ccc(C(=O)O/N=C2\C(=O)N(C)c3ccccc32)cc1 | inactive
75 | O=C(Nc1ccc(N2CCOCC2)cc1)C1CCN(S(=O)(=O)c2ccccc2F)CC1 | inactive
76 | CCc1cccc2c(C=C(C#N)C#N)cn(CC(=O)N3CCCCCC3)c12 | inactive
77 | CCOC(=O)c1ccc(S(=O)(=O)N2CCN(CCC#N)CC2)cc1 | inactive
78 | CC(=O)NCc1ccc(C(=O)CCl)cc1 | inactive
79 | CN(C)[C@@H]1C(=O)C(C(N)=O)=C(O)[C@@]2(O)C(=O)C3=C(O)c4c(O)cccc4[C@@](C)(O)C3[C@H](O)C12 (stereo not given in full) | inactive
80 | O=C1c2c(O)ccc(O)c2C(=O)c2c(NCCNCCO)ccc(NCCNCCO)c21 | inactive
81 | C[C@@H](NC(=O)/C(C#N)=C/c1ccc(O)c(O)c1)c1ccccc1 | inactive
82 | Cc1nc2cc(C(=O)N3CCC4(CC3)OCCO4)ccc2n1-c1cccc(F)c1 | inactive
83 | COC(=O)C1=C(C)N(CC2CC2)C(=O)N[C@H]1c1ccc(Br)cc1 | inactive
84 | COC(=O)C1=C(C)N(Cc2ccco2)C(=O)N[C@H]1c1ccc(Br)cc1 | inactive
85 | COc1ccc2c(C(=O)CN(C)C3CCCCC3)c[nH]c2c1 | inactive
86 | COc1ccc(CC(=O)N(Cc2cc3cc(OC)ccc3[nH]c2=O)C(C)C)cc1 | inactive
87 | COC(=O)NNS(=O)(=O)c1ccc(C)cc1 | inactive
88 | N#CCC(=O)N/N=C/c1ccccc1Cl | inactive

Row | Structure (SMILES) | outcome
89 | Cc1cc([N+](=O)[O-])nn1CC(=O)Nc1cccc2nonc12 | inactive
90 | Cc1[nH]nc2c1C1(CCC3(CC1)OCCO3)C(C#N)=C(N)O2 | inactive
91 | NC(=O)COc1c(-c2ccco2)oc2ccccc2c1=O | inactive
92 | COC(=O)c1ccc(NC(=S)NNC(=O)c2ccccc2)cc1 | inactive
93 | COc1ccc(-c2noc(CCC(=O)Nc3cccc(C)c3)n2)cc1 | inactive
94 | COc1ccc(-c2nc3ccc(C(=O)NCC(OC)OC)cc3nc2-c2ccc(OC)cc2)cc1 | inactive
95 | O=C(NNC(=O)c1cccs1)c1ccc2ccccc2c1 | inactive
96 | CCOC(=O)c1cccc(NC(=O)c2cccs2)c1 | inactive
97 | CCCOc1ccc(C2C(C(=O)c3ccc(C)o3)=C(O)C(=O)N2CCCn2ccnc2)cc1 (stereo not given) | inactive
98 | Clc1ccc(-c2cc(C3CCNCC3)[nH]n2)c(Cl)c1 | inactive
99 | C=CCn1c(C)c(C(C)=O)c(SC)nc1=S | inactive
100 | COc1ccc(CNC(=O)C(c2cccs2)N(C(=O)c2csnn2)C2CC2)cc1 (stereo not given) | inactive
101 | COCCN1C(=O)C(=O)/C(=C(/O)c2cccc(OC)c2)C1c1ccncc1 (stereo not given) | inactive
102 | CCC1(CC)C(=O)NC(=O)NC1=Nc1cccc(OC)c1 | inactive
103 | CCC(=O)c1ccc(OCC(O)CNCCc2ccc(Cl)cc2)cc1 (stereo not given) | inactive
104 | Cn1c(=O)cc(SCC(=O)N2CCN(C3CCCCC3)CC2)c2ccccc21 | inactive
105 | Cn1c(C(O)c2ccccc2F)nc(Cl)c1Cl (stereo not given) | inactive
106 | CSc1ccccc1NC(=O)CN1CCCCC1C (stereo not given) | inactive
107 | CNS(=O)(=O)c1cccc(C(=O)OCc2cc(=O)oc3c(C)c(O)ccc23)c1 | inactive
108 | O=C(N/N=C/c1ccc(F)c(F)c1)c1cc2c(s1)-c1ccccc1CC2 | inactive
109 | CC(C)(C)Nc1nc(-c2ccccn2)nc2ccccc12 | inactive
110 | CC(C)(C)NC(=O)/C=C/c1ccc(C(F)(F)F)cc1 | inactive
